Measurements as given in PubChem BioAssay AID2162 (National Center for Advancing Translational Sciences (NCATS), 2009).
Records with an inconclusive call do not appear. A number with no mark means an inactive call. Calls follow the shape of the dose curve; as a rule, active = well fitted inhibition curve with a large enough effect; inconclusive = small, poorly fitted or top-dose-only effect; inactive = flat fitted curve, though single readings scatter.

Biological target: Polyunsaturated fatty acid lipoxygenase ALOX12 (Homo sapiens) (UniProt P18054)
Experiment: Confirmation qHTS Assay for Inhibitors of 12-hLO (12-human lipoxygenase)
Settings: purified 12-hLO, xylenol orange absorbance; active compounds read low
Text: Assay Provider: Holman, T.R., University of California, Santa Cruz Screening Center PI: Austin, Christopher P. Screening Center: NIH Chemical Genomics Center Human lipoxygenase 12hLO is a member of the closely related lipoxygenase family of enzymes which catalyze the site-specific oxidation of arachidonic acid to various hormone precursor molecules and as such is a candidate for drug development in a variety of disease areas, such as cancer and inflammation. Inhibition of 12hLO activity was screened by utilizing arachidonic acid as a substrate. The extent of hydroperoxide product formation was measured by a secondary chromogenic reaction in which xylenol orange (XO, Sigma-Aldrich, cat. number 39,818-7) reacts with the ferric ions produced from the reaction between the hydroperoxide and ferrous ions. The Fe(III)-XO complex is characterized with red-shifted absorbance at 560 nm. A purified preparation of human 12hLO was supplied by Professor Ted Holman, University of California, Santa Cruz. This assay includes some confirmation and follow-up compounds for related primary screening assay AID 1452.
Assay Protocol: Buffer: 25 mM Hepes pH 7.0, 0.01% Triton X-100. […] The absorbance at 405 and 573 nm were measured using ViewLux (Perkin-Elmer) High-throughput CCD imager and absorbance protocol settings. The 573-to-405 absorbance ratio was used to compute reaction progress.

Chain of Polyunsaturated fatty acid lipoxygenase ALOX12 (Homo sapiens) (P18054 whole entry, looked up): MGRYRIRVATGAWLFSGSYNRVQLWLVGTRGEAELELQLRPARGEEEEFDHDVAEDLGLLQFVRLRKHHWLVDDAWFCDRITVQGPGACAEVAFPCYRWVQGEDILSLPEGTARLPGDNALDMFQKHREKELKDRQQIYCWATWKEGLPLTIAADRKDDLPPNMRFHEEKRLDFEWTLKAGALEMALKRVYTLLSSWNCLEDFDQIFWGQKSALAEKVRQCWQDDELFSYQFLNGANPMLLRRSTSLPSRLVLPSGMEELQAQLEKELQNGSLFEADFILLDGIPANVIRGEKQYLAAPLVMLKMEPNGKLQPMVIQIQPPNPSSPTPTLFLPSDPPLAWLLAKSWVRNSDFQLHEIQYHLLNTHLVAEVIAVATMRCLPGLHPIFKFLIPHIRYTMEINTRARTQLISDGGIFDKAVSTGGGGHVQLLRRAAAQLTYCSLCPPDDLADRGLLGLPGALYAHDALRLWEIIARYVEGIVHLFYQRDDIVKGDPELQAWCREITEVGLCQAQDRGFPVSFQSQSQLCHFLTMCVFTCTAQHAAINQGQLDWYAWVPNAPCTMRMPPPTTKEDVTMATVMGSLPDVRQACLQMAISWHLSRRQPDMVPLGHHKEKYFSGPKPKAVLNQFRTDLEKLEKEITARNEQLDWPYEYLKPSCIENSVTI

**Q.** `CCC(C)C(=O)c1c(O)c(C)c2oc3c(C)c(O)c(C(=O)C(C)CC)c(O)c3c2c1O` (stereo unspecified) was tested. Which activity change, negative = inhibition did it give?
**A.** -25.9%
